An excerpt weighted towards active compounds, which were near 27% of everything screened.
CYP2C19 activ = human CYP2C19 activators, primary screen, biochemical, luminescence. activation factor at 5 µM. recombinant CYP2C19, luciferin-H EGE luminescence; active compounds read high; 0 = fully inhibited enzyme, 1 = untreated enzyme. AID 1025, 2008. 96,000 tested, under 10 active;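 active = activation factor of at least 2 at 5 µM in the primary screen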
CYP2C9 inh = blockers of cytochrome P450 2C9 activity – biochemical, luminescence, ADME assay, primary screen; inhibition, % at 5 µM; actives 20% (n = 96,000); P11712; CYP2C9 Supersomes, luciferin-H conversion; AID 777, 2007;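 active = blocking of liver enzyme CYP2C9 beyond about 50% at 5 µM, limit read from the data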
PTK2B oligo ant = antagonists of Pyk2 self-association, primary screen, Q293 cells, FERM NanoBiT luminescence, HTS; z-score (the deposit names both 25 µM and 10 µM); AID 1347419, 2020; active compounds read low; actives 0.83% (n = 99,000);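 active = Z-score of -3 or lower, scaled per plate to the spread of control and sample wells; inactive = z-score above -3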;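 note: negative z-score means lost luminescence so less FERM oligomerization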
CYP2C19 inhib = blockers of cytochrome P450 2C19 activity – biochemical, luminescence, ADME assay, primary screen; P33261; CYP2C19 Supersomes, luciferin-H EGE luminescence, 30 min; inhibition, % at 5 µM; actives 21% (n = 96,000); AID 778, 2007;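 active = CYP2C19 inhibition above a set limit at 5 µM in the primary screen, cut at about 50% in these data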
CYP2C9 act = human CYP2C9 activators, primary screen, biochemical, luminescence. Cytochrome P450 2C9 (Homo sapiens), P11712. recombinant CYP2C9, luciferin-H conversion; active compounds read high; factor 1 = untreated enzyme, 0 = blocked. activation factor at 5 µM. actives 1.4% (n = 96,000). AID 1024, 2008;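 active = activation factor of 2 or more for CYP2C9 at a 5 µM dose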
Cav32 inh = Cav3.2 calcium influx blockers – cell-based, Fluo-4 calcium fluorescence, FDSS, MLSMR library, primary screen. Voltage-dependent T-type calcium channel subunit alpha-1H (Homo sapiens), O95180. Cav3.2-expressing cells; active compounds read low. B-score at 10 µM. actives 4% (n = 100,000);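 active = single-dose well whose peak fluorescence ratio is a statistical outlier from its plate by either plate-standardised score or position-corrected B-score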
Large screens that a line does not name were inactive.

O=C(NC(C(=O)c1ccccc1)n1ccc(=O)[nH]c1=O)c1ccccc1 (centres undefined)	none
Clc1ccc(CSC2=NCCCN2)cc1Cl	none
CC1=C(C)C(=O)C(CCCCC#CCCCC#CCO)=C(C)C1=O	Cav32 inh -4.1 (no result: CYP2C19 activ, CYP2C9 inh, PTK2B oligo ant, CYP2C19 inhib, CYP2C9 act)
COc1ccc(C2C(C(=O)NCCN3CCOCC3)c3ccccc3C(=O)N2C2CCCCC2)cc1 (centres undefined)	none (no result: CYP2C19 activ, CYP2C9 inh, PTK2B oligo ant, CYP2C19 inhib, CYP2C9 act)
COc1ccc(OCCSc2nnc(-c3ccccc3)n2N)cc1	none
COCC(=O)Nc1cc(C(=O)Nc2ccccc2C)ccc1Cl	none
COc1cccc(CSc2nnc(-c3ccc(F)cc3)o2)c1	none
Cc1c(/C=N/NC(=O)c2cc(=O)[nH]c(=O)[nH]2)c2ccccn2c1C(=O)c1ccccc1	CYP2C9 inh 50.5
CCCn1cnc2cc(NCc3cccc(OC)c3)ccc21	CYP2C19 inhib 59
COc1cccc(CC(NC(C)=O)C(=O)NC2CCN(c3nc(C)cc(C)c3C#N)CC2)c1 (centres undefined)	CYP2C19 inhib 67.3
O=C(Nc1ccc(-c2nnco2)cc1)c1ccccc1	CYP2C9 inh 77, CYP2C19 inhib 83
CC(=O)C(N=Nc1ccccc1)(Sc1nnc(-c2ccccc2)n1-c1ccccc1)C(C)=O	PTK2B oligo ant -3.1, Cav32 inh -4.4 (no result: CYP2C19 activ, CYP2C9 inh, CYP2C19 inhib, CYP2C9 act)
CC(=O)C1=C(O)C(=O)N(Cc2ccccc2)C1c1ccco1 (centres undefined)	none
C=CCOC(=O)C1=C(C)Nc2nnnn2C1c1cccc(OC)c1OC (centres undefined)	CYP2C9 inh 83, CYP2C19 inhib 59
COc1ccc(NC(C)C(=O)Nc2ccc(C#N)cc2)cc1Cl (centres undefined)	CYP2C9 inh 98.2, CYP2C19 inhib 99.9
O=C(CCC(=O)c1ccc(F)cc1)Nc1cc(Cl)cc(Cl)c1	CYP2C19 inhib 52
CCc1nnc(NC(=O)C2Cc3ccccc3C(=O)O2)s1 (centres undefined)	none (no result: PTK2B oligo ant)
CCOC(=O)C(Oc1ccc2c(-c3ccc(OC)cc3)cc(=O)oc2c1C)c1ccccc1 (centres undefined)	CYP2C9 inh 78.2 (no result: Cav32 inh)
O=S(=O)(c1ccc(Cl)s1)N1CCC(Cc2ccccc2)CC1	CYP2C9 inh 67.8
CCc1cccc(C)c1NC(=S)NCCc1c(C)[nH]c2ccc(C)cc12	Cav32 inh -3.36 (no result: CYP2C19 activ, CYP2C9 inh, PTK2B oligo ant, CYP2C19 inhib, CYP2C9 act)
CC1=NC(C(F)(F)F)(C(F)(F)F)C2=C(CC(C)(C)CC2=O)N1Cc1ccco1	CYP2C9 inh 54, CYP2C19 inhib 56
CN(C)S(=O)(=O)c1ccc(C(=O)Nc2ccccn2)cc1	none
O=C(NCc1ccncc1)Nc1ccc(Cl)cc1Cl	CYP2C9 inh 83.3, CYP2C19 inhib 90.1
CC1(OC(=O)C2CCCC2)C(=O)C=C2C=C(c3ccsc3)N(C(CO)CO)C=C2C1=O (centres undefined)	none (no result: CYP2C19 activ, CYP2C9 inh, PTK2B oligo ant, CYP2C19 inhib, CYP2C9 act)
Clc1ccc(Cn2cc(/C=N/n3cnnc3)c3ccccc32)cc1	CYP2C19 inhib 80
CC(=O)Nc1ccc(S(=O)(=O)NCc2ccc3c(c2)cc(C)n3C)cc1	none (no result: PTK2B oligo ant)
CC(=O)N1CCC(N(C(=O)Nc2c(F)cccc2F)C(C)C)CC1	none (no result: PTK2B oligo ant)
COc1ccc(NS(=O)(=O)Cc2ccccc2Cl)cn1	CYP2C19 inhib 63.8
Cc1n(CC(O)COC2CCCCC2)c2ccccc2[n+]1C (centres undefined)	none (no result: CYP2C19 activ, CYP2C9 inh, CYP2C19 inhib, CYP2C9 act)
CCOC(=O)c1c(CC(C)C)csc1NC(=O)CCl	CYP2C9 inh 62 (no result: Cav32 inh)
